The supplement of paper PMC10849652
About 8,800 targets were measured; listed, in parts, are those with a hit and a random draw of the rest. About 0.5% of all pairs of compound and target were hits.

How the values were obtained:
Experiment in all cases: log2 fold change, soluble protein after heating vs DMSO (PISA); higher = thermal stabilisation; K562 lysate, 10 uM; active = over 0.2 and 3.5 SD of the protein, either way, in both replicates (recomputed)
[1] = compound: CN1CC[C@H](c2c(O)cc(O)c3c(=O)cc(-c4ccccc4Cl)oc23)[C@H](O)C1 [alvocidib]
How it was run: (§1)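 Log-two fold change in thermal stability relative to solvent controls is reported from duplicates. For each sample, crude K562 extract from dounce-homogenised pellets in PBS pH 7.4 with 1 mM MgCl2, at 1 mg/mL protein, was treated with 10 μM compound for 30 min. Aliquots heated for 3 min across 48°C-58°C were pooled, brought to 0.5% NP-40 at 4°C and cleared at 21,000xg for 90 min. The supernatant was quantified by TMTpro 16plex LC-MS/MS with channel sums equalised.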

[2] = compound: CN1CCc2c(c3ccccc3n2Cc2ccc(C(=O)NO)cc2)C1 [Tubastatin A]
How it was run: as §1

[3] = compound: CNC(=O)C1=CC=CC=C1NC2=NC(=NC=C2Cl)NC3=C(C=C(C=C3)N4CCOCC4)OC
How it was run: as §1

[4] = compound: CNC(=O)c1ccc(Nc2ncc(C(F)(F)F)c(NCc3nccnc3N(C)S(C)(=O)=O)n2)cc1 [defactinib]
How it was run: as §1

[5] = compound: CNc1nc(-c2ccc3c(N)n[nH]c3c2)cc(N2C[C@@H](C(=O)NC3CCCCC3)CC[C@H]2C)n1
How it was run: as §1

[6] = compound: COC(=O)N[C@@H](C)CNc1nccc(-c2cn(C(C)C)nc2-c2cc(Cl)cc(NS(C)(=O)=O)c2F)n1 [encorafenib]
How it was run: as §1

[7] = compound: COC(=O)[C@H](CCSC)NC(=O)C1=C(C=C(C=C1)NC[C@H](CS)N)C2=CC=CC=C2
How it was run: as §1

[8] = compound: COc1cc(Nc2ncc3c(n2)-c2ccc(Cl)cc2C(c2c(F)cccc2OC)=NC3)ccc1C(=O)O [alisertib]
How it was run: as §1

[9] = compound: COc1cc2nc(-c3cc(F)ccc3O)nc(N[C@@H]3CNC[C@H]3C(C)(C)O)c2cc1OC
How it was run: as §1

[10] = compound: COc1cc2ncnc(Nc3ccc(F)c(Cl)c3)c2cc1OCCCN1CCOCC1 [gefitinib]
How it was run: as §1

[11] = compound: CS(=O)(=O)CCNCc1ccc(-c2ccc3ncnc(Nc4ccc(OCc5cccc(F)c5)c(Cl)c4)c3c2)o1 [lapatinib]
How it was run: as §1

[12] = compound: CS(=O)(=O)N1CCN(Cc2cc3nc(-c4cccc5[nH]ncc45)nc(N4CCOCC4)c3s2)CC1 [pictilisib]
How it was run: as §1

[13] = compound: C[C@@H](Oc1cc(-c2cnn(C3CCNCC3)c2)cnc1N)c1c(Cl)ccc(F)c1Cl [crizotinib]
How it was run: as §1

[14] = compound: C[C@H](C1=CC=C(C=C1)C(=O)NC2=C3C=CNC3=NC=C2)N
How it was run: as §1

[15] = compound: C[C@H](Nc1ncnc2nc[nH]c12)c1cc2cccc(Cl)c2c(=O)n1-c1ccccc1 [duvelisib]
How it was run: as §1

[16] = compound: Cc1cc(Nc2cc(CN3CCOCC3)c3nc(C)c(Cc4ccc(Cl)cc4F)n3n2)n[nH]1 [gandotinib]
How it was run: as §1

[17] = compound: Cc1cc(Nc2cc(N3CCN(C)CC3)nc(Sc3ccc(NC(=O)C4CC4)cc3)n2)n[nH]1 [tozasertib]
How it was run: as §1

[18] = compound: Cc1ccc(-n2nc(C(C)(C)C)cc2NC(=O)Nc2ccc(OCCN3CCOCC3)c3ccccc23)cc1 [doramapimod]
How it was run: as §1

[19] = compound: Cc1ccc(NC(=O)c2ccc(CN3CC[C@H](N(C)C)C3)c(C(F)(F)F)c2)cc1Nc1nccc(-c2cncnc2)n1 [bafetinib]
How it was run: as §1

[20] = compound: Cc1cccc(CC(=O)N2CCc3c2ccc(-c2cn(C)c4ncnc(N)c24)c3F)n1
How it was run: as §1

Measured: log2 fold change

SCML2 (UniProt Q9UQR0)
inactive: [1] 0.006 | [2] -0.204 | [3] 0.031 | [4] -0.03 | [5] -0.035 | [6] 0.01 | [7] 0.18 | [8] 0.025 | [9] -0.016 | [10] -0.053 | [11] 0.035 | [12] -0.027 | [13] -0.022 | [14] 0.034 | [15] 0.006 | [16] -0.045 | [17] 0.029 | [18] 0 | [19] -0.017 | [20] -0.014

RFC3 (UniProt P40938)
Sequence of UniProt P40938 (P40938 whole entry, looked up): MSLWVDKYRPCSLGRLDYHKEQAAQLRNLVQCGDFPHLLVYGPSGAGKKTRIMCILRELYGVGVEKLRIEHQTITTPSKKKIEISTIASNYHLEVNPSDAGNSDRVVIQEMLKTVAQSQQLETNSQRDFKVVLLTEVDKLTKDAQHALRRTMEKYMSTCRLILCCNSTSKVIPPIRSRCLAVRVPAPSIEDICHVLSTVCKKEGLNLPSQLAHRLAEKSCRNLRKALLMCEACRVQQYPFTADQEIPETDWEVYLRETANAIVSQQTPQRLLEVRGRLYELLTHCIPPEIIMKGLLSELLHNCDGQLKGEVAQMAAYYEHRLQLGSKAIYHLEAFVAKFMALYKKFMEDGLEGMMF
inactive: [1] -0.008 | [2] -0.142 | [3] 0.024 | [4] 0.036 | [5] -0.014 | [6] 0.002 | [7] -0.005 | [8] 0.007 | [9] 0.029 | [10] -0.075 | [11] -0.045 | [12] -0.009 | [13] -0.043 | [14] -0.072 | [15] 0.037 | [16] -0.039 | [17] 0.027 | [18] 0.016 | [19] -0.051 | [20] 0.1

RPL36AL (UniProt Q969Q0)
active: [5] -0.243
inactive: [1] 0.055 | [2] -0.056 | [3] 0.023 | [4] 0.026 | [6] 0.03 | [7] -0.08 | [8] -0.057 | [9] -0.029 | [10] -0.07 | [11] 0.05 | [12] 0.031 | [13] 0.216 | [14] 0.01 | [15] -0.033 | [16] -0.038 | [17] 0.047 | [18] -0.131 | [19] 0.137 | [20] 0.003

RBM4 (UniProt Q9BWF3)
inactive: [1] 0.16 | [2] -0.168 | [3] 0.013 | [4] -0.011 | [5] -0.088 | [6] 0.089 | [7] -0.066 | [8] 0.037 | [9] 0.006 | [10] -0.004 | [11] -0.015 | [12] -0.01 | [13] 0.018 | [14] 0.183 | [15] -0.003 | [16] -0.097 | [17] 0.075 | [18] -0.109 | [19] -0.02 | [20] -0.069

RDX (UniProt P35241)
active: [14] 0.546
inactive: [1] 0.116 | [2] 0.042 | [3] -0.002 | [4] -0.009 | [5] 0.034 | [6] -0.047 | [7] -0.033 | [8] -0.018 | [9] 0 | [10] 0.013 | [11] -0.018 | [12] 0.02 | [13] 0.063 | [15] 0.005 | [16] -0.093 | [17] -0.005 | [18] -0.045 | [19] 0.077 | [20] -0.136

RAD50 isoform 2 (UniProt Q92878)
Sequence of UniProt Q92878 (Q92878 whole entry, looked up): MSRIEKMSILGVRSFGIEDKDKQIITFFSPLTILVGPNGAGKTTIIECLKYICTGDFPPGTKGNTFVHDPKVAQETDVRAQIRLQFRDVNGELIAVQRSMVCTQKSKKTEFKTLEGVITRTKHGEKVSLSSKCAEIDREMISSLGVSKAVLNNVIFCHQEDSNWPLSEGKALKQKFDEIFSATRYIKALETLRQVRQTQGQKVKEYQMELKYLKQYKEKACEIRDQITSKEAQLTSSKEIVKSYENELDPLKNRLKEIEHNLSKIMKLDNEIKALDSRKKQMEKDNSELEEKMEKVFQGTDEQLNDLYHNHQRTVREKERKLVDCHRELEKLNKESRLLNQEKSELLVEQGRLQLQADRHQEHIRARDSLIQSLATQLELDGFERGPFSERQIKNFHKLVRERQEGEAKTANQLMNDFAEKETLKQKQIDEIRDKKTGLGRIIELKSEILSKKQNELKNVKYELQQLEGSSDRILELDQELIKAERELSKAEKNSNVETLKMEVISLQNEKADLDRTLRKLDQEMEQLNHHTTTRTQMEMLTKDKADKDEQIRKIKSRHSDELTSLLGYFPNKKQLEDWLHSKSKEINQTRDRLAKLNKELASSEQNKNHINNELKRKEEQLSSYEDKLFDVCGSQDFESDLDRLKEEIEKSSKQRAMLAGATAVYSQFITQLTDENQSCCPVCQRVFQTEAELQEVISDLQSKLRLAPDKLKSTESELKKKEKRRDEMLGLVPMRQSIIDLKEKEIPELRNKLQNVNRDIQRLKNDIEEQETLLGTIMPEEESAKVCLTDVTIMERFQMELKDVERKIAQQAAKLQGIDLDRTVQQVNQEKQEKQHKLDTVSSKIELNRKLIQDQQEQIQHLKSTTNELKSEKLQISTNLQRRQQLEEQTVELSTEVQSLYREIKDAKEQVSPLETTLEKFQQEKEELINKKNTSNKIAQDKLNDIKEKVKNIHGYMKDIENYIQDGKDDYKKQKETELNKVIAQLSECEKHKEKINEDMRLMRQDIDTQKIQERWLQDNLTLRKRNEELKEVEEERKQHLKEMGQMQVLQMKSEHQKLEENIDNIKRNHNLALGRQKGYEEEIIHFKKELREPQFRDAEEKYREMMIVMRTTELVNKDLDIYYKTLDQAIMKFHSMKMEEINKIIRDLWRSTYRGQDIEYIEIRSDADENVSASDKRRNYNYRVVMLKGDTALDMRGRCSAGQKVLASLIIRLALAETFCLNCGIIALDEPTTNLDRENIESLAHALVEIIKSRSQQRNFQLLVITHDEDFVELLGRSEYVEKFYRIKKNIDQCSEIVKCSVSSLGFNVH
inactive: [1] 0.023 | [2] -0.137 | [3] 0.008 | [4] 0.026 | [5] -0.04 | [6] 0.006 | [7] 0.108 | [8] 0.002 | [9] 0.001 | [10] -0.016 | [11] -0.012 | [12] -0.001 | [13] -0.025 | [14] 0.007 | [15] -0.019 | [16] -0.07 | [17] 0.011 | [18] -0.003 | [19] -0.004 | [20] 0.006

RAI14 isoform 2 (UniProt Q9P0K7)
inactive: [1] 0.019 | [2] -0.08 | [3] 0.003 | [4] 0.031 | [5] 0.077 | [6] 0.012 | [7] 0.083 | [8] -0.018 | [9] 0 | [10] 0.029 | [11] -0.026 | [12] -0.007 | [13] -0.014 | [14] 0 | [15] -0.025 | [16] -0.051 | [17] 0.009 | [18] 0 | [19] -0.029 | [20] 0.002

RCOR1 (UniProt Q9UKL0)
inactive: [1] -0.031 | [2] -0.021 | [3] -0.017 | [4] -0.039 | [5] 0.014 | [6] 0.01 | [7] 0.115 | [8] 0.023 | [9] 0.027 | [10] -0.011 | [11] -0.056 | [12] -0.069 | [13] 0.048 | [14] -0.083 | [15] -0.004 | [16] -0.009 | [17] 0.019 | [18] -0.061 | [19] -0.056 | [20] 0.041

RBM5 (UniProt P52756)
Sequence of UniProt P52756 (P52756 whole entry, looked up): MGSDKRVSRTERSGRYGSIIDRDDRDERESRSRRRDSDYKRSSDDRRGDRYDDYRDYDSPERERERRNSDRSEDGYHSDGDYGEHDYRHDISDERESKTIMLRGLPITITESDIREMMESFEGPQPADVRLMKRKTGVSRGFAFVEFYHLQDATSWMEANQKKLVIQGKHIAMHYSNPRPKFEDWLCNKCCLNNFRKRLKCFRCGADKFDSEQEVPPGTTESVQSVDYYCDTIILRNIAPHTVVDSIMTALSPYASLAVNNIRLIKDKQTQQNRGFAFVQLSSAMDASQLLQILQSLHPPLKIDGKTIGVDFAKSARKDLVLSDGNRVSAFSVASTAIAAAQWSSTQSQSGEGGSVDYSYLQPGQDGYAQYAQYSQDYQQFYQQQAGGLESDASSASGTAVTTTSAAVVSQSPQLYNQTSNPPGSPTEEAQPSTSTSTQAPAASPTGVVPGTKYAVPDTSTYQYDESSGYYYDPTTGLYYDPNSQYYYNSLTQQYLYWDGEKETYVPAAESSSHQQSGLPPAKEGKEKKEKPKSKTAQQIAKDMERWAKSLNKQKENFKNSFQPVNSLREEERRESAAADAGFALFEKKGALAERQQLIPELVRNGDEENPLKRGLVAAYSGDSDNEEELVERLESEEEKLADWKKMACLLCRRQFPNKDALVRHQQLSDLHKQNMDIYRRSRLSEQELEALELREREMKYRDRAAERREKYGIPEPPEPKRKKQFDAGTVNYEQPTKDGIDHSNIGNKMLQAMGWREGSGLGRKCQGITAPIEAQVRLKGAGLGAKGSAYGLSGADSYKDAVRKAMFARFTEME
inactive: [1] -0.226 | [2] -0.059 | [3] 0.021 | [4] 0.01 | [5] 0.028 | [6] 0.044 | [7] 0.134 | [8] -0.035 | [9] 0.182 | [10] 0.18 | [11] 0.029 | [12] -0.013 | [13] 0.005 | [14] -0.268 | [15] -0.058 | [16] -0.015 | [17] 0 | [18] 0.058 | [19] -0.051 | [20] 0.089

RIPK1 (UniProt Q13546)
active: [16] 0.256 | [17] 0.326 | [20] 0.755
inactive: [1] 0.001 | [2] -0.108 | [3] 0.044 | [4] 0.065 | [5] 0.035 | [6] -0.017 | [7] 0.025 | [8] -0.025 | [9] -0.016 | [10] 0.042 | [11] 0.006 | [12] -0.002 | [13] 0.061 | [14] -0.026 | [15] -0.05 | [18] 0.038 | [19] 0.007

RIOK3 (UniProt O14730)
inactive: [1] -0.04 | [3] 0.029 | [4] 0.018 | [5] 0.12 | [6] 0.058 | [7] 0.132 | [8] -0.006 | [9] 0 | [10] 0.055 | [11] 0.026 | [12] -0.032 | [13] -0.031 | [14] 0.021 | [15] -0.007 | [16] -0.009 | [17] -0.008 | [18] 0.036 | [19] -0.021 | [20] 0.008
active: [2] -0.273

RASA3 (UniProt Q14644)
inactive: [1] -0.089 | [2] -0.246 | [3] 0 | [4] 0.052 | [5] -0.118 | [6] -0.005 | [7] 0.082 | [8] -0.006 | [9] 0.032 | [10] -0.043 | [11] 0.08 | [12] -0.044 | [13] -0.061 | [14] -0.049 | [15] 0.103 | [16] -0.026 | [17] -0.017 | [18] -0.005 | [19] -0.198 | [20] 0.005

RPLP0P6 (UniProt Q8NHW5)
inactive: [1] -0.018 | [2] 0.015 | [3] -0.001 | [4] -0.014 | [5] 0.023 | [6] 0.001 | [7] 0.018 | [8] 0.004 | [9] 0.023 | [10] -0.019 | [11] 0.003 | [12] 0.033 | [13] -0.013 | [14] 0.014 | [15] 0.016 | [16] -0.013 | [17] -0.005 | [18] 0.001 | [20] 0.034
active: [19] 0.274

RELN (UniProt P78509)
inactive: [1] 0.026 | [2] -0.051 | [3] -0.025 | [4] 0.055 | [5] -0.016 | [6] -0.009 | [7] -0.092 | [8] -0.014 | [9] 0.141 | [10] 0.089 | [11] 0.047 | [12] 0.047 | [13] -0.022 | [14] -0.104 | [15] 0.002 | [16] 0.057 | [17] -0.002 | [18] -0.044 | [19] -0.042 | [20] 0.08

RALGAPA1 isoform 6 (UniProt Q6GYQ0)
Sequence of UniProt Q6GYQ0 (Q6GYQ0 whole entry, looked up): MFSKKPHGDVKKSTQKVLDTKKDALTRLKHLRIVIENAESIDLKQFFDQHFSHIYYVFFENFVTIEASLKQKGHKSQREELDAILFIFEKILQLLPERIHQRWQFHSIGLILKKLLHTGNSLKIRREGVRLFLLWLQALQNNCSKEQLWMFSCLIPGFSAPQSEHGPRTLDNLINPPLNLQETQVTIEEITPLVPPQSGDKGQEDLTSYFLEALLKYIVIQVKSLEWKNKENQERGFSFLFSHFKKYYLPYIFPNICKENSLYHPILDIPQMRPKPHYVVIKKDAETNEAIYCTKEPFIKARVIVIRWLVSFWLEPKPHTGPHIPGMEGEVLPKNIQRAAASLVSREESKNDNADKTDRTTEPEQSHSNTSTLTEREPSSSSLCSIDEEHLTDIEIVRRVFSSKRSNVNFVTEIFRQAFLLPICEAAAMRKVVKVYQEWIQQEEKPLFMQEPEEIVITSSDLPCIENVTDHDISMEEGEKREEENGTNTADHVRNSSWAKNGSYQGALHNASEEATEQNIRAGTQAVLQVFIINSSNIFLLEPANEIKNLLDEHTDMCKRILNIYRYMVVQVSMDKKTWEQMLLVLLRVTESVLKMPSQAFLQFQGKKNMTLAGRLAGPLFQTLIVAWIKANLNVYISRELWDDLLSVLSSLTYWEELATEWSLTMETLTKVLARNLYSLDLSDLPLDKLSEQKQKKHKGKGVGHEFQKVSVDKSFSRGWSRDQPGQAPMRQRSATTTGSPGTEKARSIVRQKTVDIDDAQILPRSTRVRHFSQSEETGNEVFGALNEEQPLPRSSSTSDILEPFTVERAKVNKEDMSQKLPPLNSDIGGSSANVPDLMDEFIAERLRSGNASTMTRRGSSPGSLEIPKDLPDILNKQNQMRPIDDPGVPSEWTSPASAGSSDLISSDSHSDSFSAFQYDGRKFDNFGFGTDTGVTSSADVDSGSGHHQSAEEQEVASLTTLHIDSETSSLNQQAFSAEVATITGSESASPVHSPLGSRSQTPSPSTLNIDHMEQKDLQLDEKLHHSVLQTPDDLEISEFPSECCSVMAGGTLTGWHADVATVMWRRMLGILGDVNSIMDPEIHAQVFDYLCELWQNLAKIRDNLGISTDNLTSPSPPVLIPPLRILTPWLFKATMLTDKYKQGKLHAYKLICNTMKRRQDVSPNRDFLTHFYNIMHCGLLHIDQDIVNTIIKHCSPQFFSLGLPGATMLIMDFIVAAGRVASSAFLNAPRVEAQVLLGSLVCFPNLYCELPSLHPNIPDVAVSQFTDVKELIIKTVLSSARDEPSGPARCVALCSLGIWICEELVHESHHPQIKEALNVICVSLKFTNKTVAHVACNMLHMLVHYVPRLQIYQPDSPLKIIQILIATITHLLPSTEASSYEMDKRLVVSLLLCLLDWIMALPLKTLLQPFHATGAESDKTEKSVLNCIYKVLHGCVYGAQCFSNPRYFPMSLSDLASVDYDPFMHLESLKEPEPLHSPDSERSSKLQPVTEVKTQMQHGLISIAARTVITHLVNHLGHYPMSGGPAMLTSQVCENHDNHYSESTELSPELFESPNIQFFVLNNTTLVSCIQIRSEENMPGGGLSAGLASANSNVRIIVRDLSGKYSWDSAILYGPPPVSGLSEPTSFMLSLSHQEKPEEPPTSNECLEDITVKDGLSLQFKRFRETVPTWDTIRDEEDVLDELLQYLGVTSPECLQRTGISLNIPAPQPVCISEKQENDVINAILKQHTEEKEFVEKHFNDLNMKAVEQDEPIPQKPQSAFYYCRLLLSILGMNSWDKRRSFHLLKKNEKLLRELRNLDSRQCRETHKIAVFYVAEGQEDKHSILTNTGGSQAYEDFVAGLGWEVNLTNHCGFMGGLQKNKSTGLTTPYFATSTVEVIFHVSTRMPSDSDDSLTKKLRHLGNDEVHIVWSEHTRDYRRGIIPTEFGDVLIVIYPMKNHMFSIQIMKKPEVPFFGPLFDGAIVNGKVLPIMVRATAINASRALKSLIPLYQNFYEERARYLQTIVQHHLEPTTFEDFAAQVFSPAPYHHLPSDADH
active: [14] -0.28
inactive: [1] -0.102 | [2] 0.033 | [3] 0.007 | [4] 0.069 | [5] 0.003 | [6] 0.016 | [7] 0.094 | [8] -0.029 | [9] 0.047 | [10] 0.056 | [11] -0.075 | [12] -0.157 | [13] 0.036 | [15] 0.074 | [16] 0.257 | [17] -0.006 | [18] 0.062 | [19] -0.026 | [20] 0.321

RABGGTB (UniProt P53611)
Sequence of UniProt P53611 (P53611 whole entry, looked up): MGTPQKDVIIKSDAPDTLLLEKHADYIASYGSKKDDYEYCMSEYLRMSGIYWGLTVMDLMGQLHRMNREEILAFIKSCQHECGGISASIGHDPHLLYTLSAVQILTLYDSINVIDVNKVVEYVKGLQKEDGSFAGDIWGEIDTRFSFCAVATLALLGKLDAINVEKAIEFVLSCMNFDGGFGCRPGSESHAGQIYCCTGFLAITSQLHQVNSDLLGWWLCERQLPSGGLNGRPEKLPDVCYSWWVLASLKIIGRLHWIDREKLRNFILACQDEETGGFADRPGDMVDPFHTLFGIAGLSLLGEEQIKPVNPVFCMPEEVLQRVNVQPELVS
inactive: [1] -0.015 | [2] -0.043 | [3] -0.025 | [4] 0.031 | [5] -0.021 | [6] 0.044 | [7] 0.065 | [8] 0.005 | [9] 0.002 | [10] -0.002 | [11] -0.02 | [12] 0.006 | [13] -0.031 | [14] 0.135 | [15] 0.043 | [16] -0.051 | [17] -0.023 | [18] 0.016 | [19] -0.087 | [20] 0.028
